10 compounds from PubChem BioAssay (NCI) can be followed below.

Compounds without any hit were thinned out: in the full panel of roughly 83,000, 20% have a hit.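 Activity criterion: percent growth below 10, measured after cells in 96-well plates were exposed to a single compound concentration for 48 hours.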 Unmarked numbers belong to inactive results. Calls of active or inactive are those of the source.

Test systems include SR leukemia; RPMI-8226 leukemia; OVCAR-8 ovarian; OVCAR-5 ovarian; OVCAR-4 ovarian; SK-OV-3 ovarian; IGROV1 ovarian; OVCAR-3 ovarian; HS 578T breast; NCI/ADR-RES ovarian; T-47D breast; BT-549 breast; MDA-MB-435 melanoma; SW-620 colon; MCF7 breast; HCT-116 colon; HCC-2998 colon; KM12 colon.
Holding throughout (assay): NCI-60 one-dose screen, 48 h (100 = growth as untreated, 0 = no growth, -100 = all killed)
What all share (settings): 10 µM unless noted

Regarding `OCCNCCNc1c2ccccc2nc2ccccc12`, the growth with SR leukemia was 43.9%; in the experiment with RPMI-8226 leukemia it was 90.8%; in the experiment with OVCAR-8 ovarian it was 46.3%; in the experiment with OVCAR-5 ovarian, 114%; with OVCAR-4 ovarian, 63.9%; in the experiment on SK-OV-3 ovarian, 78%. In addition, the growth is 96.7% in the experiment on IGROV1 ovarian; 65.6% in the experiment with OVCAR-3 ovarian; 88.4% with HS 578T breast; 89.1% with NCI/ADR-RES ovarian; 39.6% in the experiment on T-47D breast; 103% in the experiment with BT-549 breast. The growth in the experiment with MDA-MB-435 melanoma was 89.4%; with SW-620 colon it was 59.5%; in the experiment with MCF7 breast it was 23.4%; with HCT-116 colon, 37.7%; with HCC-2998 colon, 52.6%; in the experiment on KM12 colon, 55.6%.

With `COc1ccc(/C=N\NC(=O)CN2CCN(c3cc4c(cc3F)c(=O)c(C(=O)N/N=C/c3ccc(OC)cc3)cn4C3CC3)CC2)cc1`, the growth with SR leukemia is 72.1%; with RPMI-8226 leukemia, 69.4%; with OVCAR-8 ovarian, 92.2%; in the experiment with OVCAR-5 ovarian, 122%; in the experiment on OVCAR-4 ovarian it was 80.7%; in the experiment with SK-OV-3 ovarian it was 112%. Moreover, the growth with IGROV1 ovarian was 72%; with OVCAR-3 ovarian it was 85.2%; in the experiment on HS 578T breast it was 92.4%; with NCI/ADR-RES ovarian, 88.2%; in the experiment with T-47D breast it was 82.5%; in the experiment on BT-549 breast it was 88.5%. Further, the growth in the experiment with MDA-MB-435 melanoma is 90.3%; in the experiment on SW-620 colon, 101%; in the experiment with MCF7 breast it was 73.2%; in the experiment on HCT-116 colon, 88.8%; in the experiment with HCC-2998 colon it was 102%; in the experiment on KM12 colon it was 89.8%.

Regarding `COc1cc(C2CC(=O)Nc3c2cnn3Cc2ccco2)cc2c1OCCO2` (centres undefined), the growth in the experiment with SR leukemia was 8.04% (active); in the experiment with RPMI-8226 leukemia, 77.2%; in the experiment on OVCAR-8 ovarian, 101%; with OVCAR-5 ovarian, 86.2%; in the experiment on OVCAR-4 ovarian, 94.3%; in the experiment with SK-OV-3 ovarian, 97.7%. In addition, the growth was 56.3% with IGROV1 ovarian; 73.9% in the experiment with OVCAR-3 ovarian; 83.6% in the experiment on HS 578T breast; 88.9% in the experiment on NCI/ADR-RES ovarian; 88.8% in the experiment with T-47D breast; 87.7% with BT-549 breast. Also, the growth was 4.28% (active) in the experiment with MDA-MB-435 melanoma; 56.6% in the experiment on SW-620 colon; 54.1% with MCF7 breast; 72.5% with HCT-116 colon; 48.4% with KM12 colon.

Consider `Cc1ccc2cnc(N)c(C#Cc3cncc(C(=O)Nc4ccc(CN5CCN(C)CC5)c(C(F)(F)F)c4)c3)c2c1`, for which the growth is -31.2% (active) in the experiment on SR leukemia; -31.4% (active) in the experiment with RPMI-8226 leukemia; -85.4% (active) with OVCAR-8 ovarian; -89% (active) in the experiment with OVCAR-5 ovarian; -88% (active) with OVCAR-4 ovarian; -17.5% (active) in the experiment on SK-OV-3 ovarian. Moreover, the growth is -59.8% (active) in the experiment with IGROV1 ovarian; -97.6% (active) in the experiment on OVCAR-3 ovarian; -39.2% (active) with HS 578T breast; -67.2% (active) in the experiment with NCI/ADR-RES ovarian; -65.2% (active) in the experiment with T-47D breast; -96.6% (active) in the experiment on MDA-MB-435 melanoma. Besides, the growth is -86.1% (active) with SW-620 colon; -85.8% (active) with MCF7 breast; -36.1% (active) in the experiment with HCT-116 colon; -82.9% (active) in the experiment on HCC-2998 colon; -82.6% (active) in the experiment with KM12 colon.

With `COc1cc(C2CC(=O)Nc3c2c(C)nn3-c2nc3ccccc3[nH]2)cc(OC)c1OC` (centres undefined), the growth in the experiment on SR leukemia is 83.8%; in the experiment with RPMI-8226 leukemia, 108%; in the experiment with OVCAR-8 ovarian it was 103%; with OVCAR-5 ovarian it was 103%; in the experiment on OVCAR-4 ovarian, 107%; in the experiment on SK-OV-3 ovarian, 111%. Moreover, the growth in the experiment with IGROV1 ovarian was 85.1%; in the experiment with OVCAR-3 ovarian, 115%; in the experiment on HS 578T breast, 94.5%; in the experiment on NCI/ADR-RES ovarian, 98.7%; in the experiment with T-47D breast, 103%; in the experiment on MDA-MB-435 melanoma it was 103%. Also, the growth in the experiment on SW-620 colon was 97.4%; in the experiment on MCF7 breast it was 88.1%; in the experiment on HCT-116 colon, 107%; with HCC-2998 colon it was 93.7%; in the experiment with KM12 colon it was 123%.

In the case of `COc1ccc(CCN2CC=Cn3c2nc2ccccc2c3=O)cc1`, the growth in the experiment on SR leukemia is 22.1%; in the experiment with RPMI-8226 leukemia, 21.4%; in the experiment with OVCAR-8 ovarian, 22.2%; in the experiment with OVCAR-5 ovarian, 45%; in the experiment on OVCAR-4 ovarian, 41.6%; in the experiment on SK-OV-3 ovarian, 59.8%. Also, the growth in the experiment on IGROV1 ovarian was 32.2%; in the experiment on OVCAR-3 ovarian, -1.6% (active); in the experiment on HS 578T breast, 37.9%; in the experiment on NCI/ADR-RES ovarian, 15%; in the experiment with T-47D breast, 75%; in the experiment with BT-549 breast it was 17.2%. Also, the growth in the experiment on MDA-MB-435 melanoma is -4.94% (active); in the experiment on SW-620 colon, 25.9%; with MCF7 breast, 18.9%; with HCT-116 colon it was 10.2%; in the experiment on HCC-2998 colon it was 5.15% (active); in the experiment on KM12 colon, 4.27% (active).

Regarding `COc1cnc2c(c1)C(=O)c1c-2n(CCCN2CCNCC2)c(=O)c2cc([N+](=O)[O-])ccc12`, the growth in the experiment on SR leukemia was -21.7% (active); in the experiment on RPMI-8226 leukemia it was -37.1% (active); in the experiment on OVCAR-8 ovarian it was -52.8% (active); in the experiment on OVCAR-5 ovarian, -77.9% (active); in the experiment on OVCAR-4 ovarian it was -77.1% (active); in the experiment with SK-OV-3 ovarian it was 3.11% (active). Also, the growth in the experiment with IGROV1 ovarian is -58.3% (active); in the experiment on OVCAR-3 ovarian, -83.1% (active); in the experiment with HS 578T breast it was 70.7%; in the experiment with NCI/ADR-RES ovarian, -44.3% (active); with T-47D breast it was -52.2% (active); in the experiment with MDA-MB-435 melanoma it was -92% (active). Further, the growth was -70% (active) in the experiment with SW-620 colon; -63.5% (active) with MCF7 breast; -93.6% (active) in the experiment on HCT-116 colon; 36.2% in the experiment with HCC-2998 colon; -75.5% (active) with KM12 colon.

`O=C1c2cccnc2C(=O)c2c1c(C(=O)OCCN1CCCCC1)c1ccccn21`: the growth was -23.9% (active) with SR leukemia; -29.9% (active) with RPMI-8226 leukemia; -58.2% (active) with OVCAR-8 ovarian; -27.8% (active) with OVCAR-5 ovarian; 0.138% (active) in the experiment with OVCAR-4 ovarian; -36.8% (active) with SK-OV-3 ovarian. Besides, the growth in the experiment on IGROV1 ovarian is -16.7% (active); in the experiment on OVCAR-3 ovarian, -2.68% (active); in the experiment on HS 578T breast, -0.578% (active); with NCI/ADR-RES ovarian, -25.5% (active); in the experiment on T-47D breast, 4.01% (active); in the experiment on BT-549 breast it was 20.1%. Also, the growth was -5.97% (active) in the experiment on MDA-MB-435 melanoma; -13.6% (active) in the experiment with SW-620 colon; -43.3% (active) in the experiment with MCF7 breast; -8.36% (active) with HCT-116 colon; -46.6% (active) with HCC-2998 colon; 8.77% (active) with KM12 colon.

With `CC(=O)Nc1ccc2c(c1)c(NC(C)=O)nn2C(=O)Nc1ccc(Cc2ccccc2)cc1`, the growth with SR leukemia is 98.7%; with RPMI-8226 leukemia, 88.8%; in the experiment on OVCAR-8 ovarian it was 71.8%; in the experiment on OVCAR-5 ovarian it was 67.1%; in the experiment with OVCAR-4 ovarian, 89.4%; in the experiment with SK-OV-3 ovarian, 67.3%. Also, the growth with IGROV1 ovarian is 83.2%; in the experiment with OVCAR-3 ovarian it was 84.4%; with HS 578T breast, 56.9%; with NCI/ADR-RES ovarian, 89.4%; in the experiment on T-47D breast, 82.5%; in the experiment on BT-549 breast, 43%. Further, the growth is 82.2% in the experiment with MDA-MB-435 melanoma; 102% in the experiment with SW-620 colon; 89.6% in the experiment with MCF7 breast; 61% in the experiment with HCT-116 colon; 78.8% with HCC-2998 colon; 85.9% with KM12 colon.

Turning to `CCCCCCCCCCCCCCCCCCNC(=O)[C@H]1CSC(c2ccc(OC)c(F)c2)N1` (some centres undefined), the growth was -30.9% (active) in the experiment with SR leukemia; -46.8% (active) with RPMI-8226 leukemia; -22.8% (active) in the experiment on OVCAR-8 ovarian; -13.3% (active) in the experiment on OVCAR-5 ovarian; 76.9% in the experiment on OVCAR-4 ovarian; 88.1% in the experiment with SK-OV-3 ovarian. Moreover, the growth in the experiment on IGROV1 ovarian is 30.2%; in the experiment with OVCAR-3 ovarian it was -3.45% (active); with HS 578T breast, 32.6%; in the experiment with NCI/ADR-RES ovarian, -36.8% (active); with T-47D breast, -62.5% (active); in the experiment with MDA-MB-435 melanoma, -83% (active). Besides, the growth in the experiment on SW-620 colon is -60.2% (active); in the experiment on MCF7 breast, -67.9% (active); in the experiment with HCT-116 colon, -72.7% (active); in the experiment on HCC-2998 colon, -57.5% (active).
